# Assay outcomes (PubChem)
# Shown are actives, neighbours in structure and some others; about 1.7% of the full set was active somewhere.
# TRHR agonist = TRH receptor (human) agonism; AID 493084; P34981; TRHR cells, calcium flux fluo-8, FDSS agonist mode; 360,000 compounds, 0.18% hits; activation, % at 2 µM; in the data active = activation above about 30%
#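 In this calcium-flux screen, cells bearing human TRHR are dye-loaded with fluo-8, baselined for 10 cycles, then exposed to library compounds; positive kinetic calcium responses during the agonist phase mark hits, with TRH as control.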
# KCNH2 WT inh = blocks the wildtype human KCNH2 potassium channel; activity change, % at 1.84 µM; U2OS, BacMam KCNH2, thallium flux FluxOr; stronger effect = lower value; Q12809; AID 720551; 340,000 compounds, 0.37% hits;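 active = maximum activity change below -70%; inconclusive = maximum activity change between -70% and -50%; inactive = maximum activity change above -50%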
#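 U2OS cells transduced with wild-type KCNH2 virus are loaded with FluxOr dye for 45 min, and thallium flux is measured in kinetic reads before and after stimulation buffer. Rate constants are normalized to DMSO controls.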
# KCNH2 3.1 block = KCNH2 3.1 (human) potassium channel inhibition | U2OS KCNH2 3.1, thallium flux FluxOr; stronger effect = lower value | activity change, % (tested at about 1.8 µM) | 340,000 compounds, 0.95% hits;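 active = maximum activity change below -70%; inconclusive = maximum activity change from -70% to -50%; inactive = maximum activity change above -50%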;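 also: thallium influx rate constant from kinetic fluorescence after stimulation buffer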
#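 FluxOr-based Tl+ influx in U2OS cells transduced with KCNH2 3.1 virus; rate constants normalized to DMSO controls.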
# TRPML1 agonist = activates the human TRPML1 channel; Q9GZU1; TRPML1-expressing cells, Ca2+ dye fluorescence, FDSS; activation, % (concentration not given with the values); 410,000 compounds, 0.12% hits; AID 624414; in the data active = activation above about 50%; inconclusive = mostly about 30% to 49%
# Target sequence (Q9GZU1 whole entry, looked up): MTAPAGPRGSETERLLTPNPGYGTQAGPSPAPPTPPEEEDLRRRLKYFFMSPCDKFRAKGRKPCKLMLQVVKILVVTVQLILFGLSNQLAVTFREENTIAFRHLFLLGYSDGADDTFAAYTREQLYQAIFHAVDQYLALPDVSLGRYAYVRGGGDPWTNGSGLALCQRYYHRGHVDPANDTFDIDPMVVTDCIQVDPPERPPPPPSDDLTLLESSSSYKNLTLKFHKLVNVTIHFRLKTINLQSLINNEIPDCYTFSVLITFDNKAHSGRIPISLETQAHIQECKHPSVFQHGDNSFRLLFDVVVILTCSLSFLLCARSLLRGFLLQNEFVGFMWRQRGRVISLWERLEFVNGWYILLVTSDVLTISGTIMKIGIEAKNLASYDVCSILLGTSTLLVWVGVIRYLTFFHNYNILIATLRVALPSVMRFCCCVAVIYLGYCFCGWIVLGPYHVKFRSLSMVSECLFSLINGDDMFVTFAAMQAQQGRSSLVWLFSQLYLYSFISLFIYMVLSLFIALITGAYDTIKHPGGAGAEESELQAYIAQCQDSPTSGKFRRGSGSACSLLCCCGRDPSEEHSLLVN
#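 Tetracycline-induced TRPML1-DL cells are seeded and incubated overnight before loading with a no-wash Ca2+ dye and quencher. Agonist activity is taken from the 110 s fluorescence read following compound pin-transfer on an FDSS, before EC80 54-4 challenge.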
# TRPML1 inh = blocks the human TRPML1 channel; Q9GZU1; TRPML1-inducible cells, Ca2+ dye fluorescence, FDSS; stronger effect = lower value; inhibition of EC80 agonist-evoked calcium signal; activity change, negative = inhibition, % (test concentration not listed); 390,000 compounds, 0.02% hits; in the data active = activity change below about -50%; inconclusive = between about -30% and that limit;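 also: stimulus is agonist 54-4 at its EC80 concentration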
#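 Tet-induced TRPML1-DL cells loaded with Ca8 no-wash calcium dye were read kinetically on FDSS. Compound addition was followed by EC80 agonist 54-4 (4 uM final); inhibition was read over 110 s.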
# TRHR PAM = allosterically enhances the human TRH receptor; P34981; 360,000 compounds, 0.66% hits; TRHR cells, fluo-8 calcium fluorescence, EC20 TRH enhancement; enhancement, % at 2 µM; in the data active = enhancement above about 30%
#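 Enhancer read-out: after compound pinning and an initial kinetic agonist-mode read, an EC20 of TRH (10 nM final) was injected and fluo-8 calcium signal (Ex 480/Em 530) followed at 1 s/cycle for 100 cycles in TRHR-expressing cells.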
# Hits are given with their value; 0 = inactive; ? = inconclusive; - = no result shown.
SMILES,TRHR agonist,KCNH2 WT inh,KCNH2 3.1 block,TRPML1 agonist,TRPML1 inh,TRHR PAM
CCOc1cccc2sc(N(CCCN(C)C)C(=O)c3ccc(S(=O)(=O)N4CCc5ccccc5C4)cc3)nc12,0,0,0,0,0,0
Nc1cccc(CP(=O)(c2ccccc2)c2ccccc2)c1,0,0,0,0,0,31
CC(C)C[C@H]1CN(CCCC[C@@H]2CNC(=O)C(=O)N2CCc2ccccc2)C(=O)C(=O)N1CCc1ccccc1,-,-,-,0,-,-
CCCCCC[n+]1ccccc1/C=C/c1ccc(N(C)C)cc1,-,-,-,69,0,-
Cn1nc(-c2ccc(OCC(=O)Nc3ccc(Cl)cc3)cc2)c2ccccc2c1=O,0,-,-,0,0,35
Cc1cc(C)nc(NS(=O)(=O)c2ccc(NS(=O)(=O)c3ccsc3)cc2)n1,0,0,-89,0,0,0
CCOC(=O)CCc1c(C)c2cc3c(c(C)c2oc1=O)OCN(CCc1ccccc1OC)C3,0,-,-,0,0,0
CCC1CCCCN1C(=O)CSc1nc2c([nH]c3ccccc32)c(=O)n1-c1ccc(OC)cc1 (centres undefined),0,-,-,0,0,0
CC1CCN(CCCn2c(=S)[nH]c3c(sc4ccccc43)c2=O)CC1,0,0,0,0,0,0
CC(C)(C)c1ccc(C(=O)N2CCC2(C)C(=O)Nc2ccc3nc[nH]c3c2)cc1 (centres undefined),-,-,-,0,-,-
Cc1ccc2c(CN3CCN(Cc4ccc5c(c4)OCO5)CC3)cc(=O)oc2c1C,0,0,0,0,0,0
COC(=O)c1[nH]c2ccc(Br)cc2c1NC(=O)C(C)N1CCN(C2CCCCC2)CC1 (centres undefined),0,-72.5,-70.3,0,0,0
CC(C)(C)OC(=O)NCc1nnc(-c2cc3ccccc3[nH]2)o1,0,-,-,-,-,0
Cc1cccc(NC(=O)CNC(=O)COc2cccnc2[N+](=O)[O-])c1C,0,0,0,0,0,0
CCCCc1ncc(CN2CCC(CC3CCCCO3)(C(=O)OCC)CC2)[nH]1 (centres undefined),0,0,0,0,0,0
O=C(CN1CCN(C(=O)c2cccc(-n3cnnn3)c2)CC1)Nc1ccccc1Cl,0,0,-73,0,0,0
COC(=O)c1sc2cc(C(F)(F)F)cnc2c1-c1ccccn1,0,0,0,0,0,31
Cc1c(OCC(=O)N2CCC(C(=O)NCCCC(=O)O)CC2)ccc2c1oc(=O)c1ccccc12,0,0,0,0,0,0
O=C(O)C1CCN(c2nc(-c3ccccc3)c3cc(Br)ccc3n2)CC1,0,0,0,0,0,0
CCOC(=O)N1CCN(/[N+]([O-])=N/OCOC)CC1,-,-,-,0,0,-
c1ccc(Nc2nnc(-c3cccnc3)s2)cc1,0,0,0,0,0,0
O=C(Nc1ccccc1N1CCN(C(=O)c2ccc(Cl)cc2)CC1)c1cccc([N+](=O)[O-])c1,0,-123,-102,0,0,0
Cc1ccc(N2C(=O)c3cccc4c(N)ccc(c34)C2=O)c2cccnc12,158.0,0,0,90.4,0,0
CCCOc1ccc(S(=O)(=O)NCCCN2CCOCC2)c2ccccc12,0,-206.4,0,0,0,0
CCOc1ccc2c(C)nc(NC3=NC(C)(C)C=C(C)N3)nc2c1,0,0,0,0,0,0
SMILES,TRHR agonist,KCNH2 WT inh,KCNH2 3.1 block,TRPML1 agonist,TRPML1 inh,TRHR PAM
O=C1C2C3C=CC(C3)C2C(=O)N1c1cccc2ccccc12 (centres undefined),0,0,0,0,0,0
CCCCCCCCCC[n+]1ccc(/C=C/c2c(C)[nH]c3ccccc23)cc1,-,-,-,123,-,-
Cn1c(=O)c2sccc2n(Cc2ccccc2)c1=O,0,0,-73,0,0,0
CC(C)Nc1ncnc2c1ncn2[C@H]1CN(Cc2ccccc2)C[C@@H](CO)O1,-,-,-,0,-,-
Cc1cccc(CC(=O)NC2CCN(C)CC2)c1,0,0,0,0,0,40
CC(C)C[C@@H](CN(N=O)[C@@H](Cc1ccccc1)CN(C)N=O)N(CCc1ccccc1)N=O,0,-,-,0,0,0
CSc1nsc(SC)c1NC(=O)N1CCCCC1,0,0,0,0,0,0
COc1ccc(C[C@H]2CN3C(=NC[C@H]3C)N2CCNC(=O)c2ccc(C)c(Br)c2)cc1,0,0,-76,0,0,0
c1cc(C2CCN(Cc3nc(-c4ccc5c(c4)OCO5)no3)CC2)ccn1,0,0,0,0,0,34.5
COc1cccc(CN2CCCN(S(=O)(=O)c3ccc(Br)cc3)CC2)c1,0,-88,0,0,0,0
CCN(CC(=O)Nc1c(F)cccc1F)C(=O)c1cc(C)nc2ccccc12,0,-72,0,0,0,0
CCCn1nnnc1NCc1ccccc1C,0,0,0,0,0,0
Cc1cc(O)c(C(c2ccccc2)N2CCN(c3ccc(F)cc3)CC2)c(=O)n1Cc1ccco1 (centres undefined),0,-,-,0,0,0
N#C/C(=C\c1ccco1)C(=O)NCc1ccccc1,0,-,0,0,0,0
Cc1ccc(CNC(=O)C23CN(Cc4ccccc4)CC2C(c2cccc([N+](=O)[O-])c2)=NO3)cc1 (centres undefined),0,0,-71.8,0,0,0
Cc1nc(N)nc(N/N=C/c2ccccc2)n1,0,-76,0,-,-,0
CCCCN(C(=O)c1ccc(-c2ccc(Cl)cc2)o1)c1c(N)n(CCC)c(=O)[nH]c1=O,0,0,0,0,0,0
CC(C)(C)n1ncc2c(=O)n(Cc3cccc(-c4ccccc4)c3)cnc21,-,-,-,0,0,-
O=C(Nc1ccc(F)cc1)Nc1ccc(N2CCCC2)c(S(=O)(=O)Nc2ccccc2Cl)c1,0,0,-114,0,0,0
CC(C)(C)NC(=O)C1(C)CCC(=O)N1C1CCN(Cc2ccccc2)CC1 (centres undefined),-,-,-,0,-,-
O=C(C[N+]12CCCc3cccc(c31)CCC2)c1ccc2ccc3cccc4ccc1c2c34,-,-,-,0,-,-
CCOc1ccccc1C(=O)NCC(=O)N1CCN(Cc2ccc3c(c2)OCO3)CC1,0,0,0,0,0,33
Cc1ccc(CN2CCN(Cc3c[nH]c4ccccc34)CC2CCO)o1 (centres undefined),0,0,0,0,0,0
CCCCNc1ccc2c3c(cccc13)C(=O)N(CCCC)C2=O,285.8,0,0,109.8,0,0
CS(=O)(=O)Nc1ccccc1C(=O)OCC(=O)N1CCC(c2ccccc2)=N1,0,0,0,0,0,0
CCOC(=O)C1(CC2CCCCO2)CCN(Cc2cc3ccccc3[nH]2)CC1 (centres undefined),0,0,0,95,0,0
CC1=C(c2ccc(C)c(C)c2)S(=O)(=O)N=C1N1CCC(C(=O)NCc2ccc(C)o2)CC1,0,-,-,0,0,31
CCCN1CCC(NC(=O)Nc2cc(Cl)ccc2OC)CC1,0,0,0,0,0,0
